TNAP pNPP inh – blocks human TNAP p-nitrophenol release. P05186. purified TNAP, pNPP hydrolysis, absorbance 405 nm. inhibition, % at 20 µM. 21,000 tested, under 10 active. AID 615;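 note: 0% = DMSO only wells and 100% = 1 mM levamisole wells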
Target sequence (P05186 whole entry, looked up): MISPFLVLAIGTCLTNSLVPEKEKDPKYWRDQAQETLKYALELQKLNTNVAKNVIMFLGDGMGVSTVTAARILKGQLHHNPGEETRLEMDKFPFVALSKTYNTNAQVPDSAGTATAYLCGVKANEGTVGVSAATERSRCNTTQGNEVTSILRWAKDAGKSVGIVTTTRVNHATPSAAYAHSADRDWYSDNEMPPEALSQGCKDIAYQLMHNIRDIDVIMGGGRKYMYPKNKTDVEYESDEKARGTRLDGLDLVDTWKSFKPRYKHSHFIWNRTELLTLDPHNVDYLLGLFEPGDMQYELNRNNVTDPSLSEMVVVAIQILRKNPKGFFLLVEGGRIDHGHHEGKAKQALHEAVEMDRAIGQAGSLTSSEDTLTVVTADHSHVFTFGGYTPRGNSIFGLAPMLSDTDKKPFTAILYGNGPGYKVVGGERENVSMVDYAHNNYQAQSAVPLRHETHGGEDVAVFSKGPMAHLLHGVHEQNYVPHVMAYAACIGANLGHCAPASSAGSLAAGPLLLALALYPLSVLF
TNAP inh Pi – blocks human TNAP phosphate release. purified TNAP, pNPP, malachite green phosphate absorbance. inhibition, % at 20 µM. 21,000 tested, under 10 active. AID 614
An asterisk follows results filed as active. Only a sample is shown.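 Rule for the calls: active = inhibition above 50% at the 20 µM single-dose screen; inactive = the rest.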

How did COc1ccc(CCNC(=O)c2c(O)c3c([nH]c2=O)CCCC3)cc1OC do in these assays?
TNAP pNPP inh: 6; TNAP inh Pi: 4

Results for COc1ccc(-c2nnc(SC(C)C(=O)Nc3cccc(Cl)c3)o2)cc1 (stereo not given) ?
TNAP pNPP inh: 2; TNAP inh Pi: 9

What do the screens show for `CC(C)(C)NC(=O)CSc1nccn1Cc1ccccc1`?
TNAP pNPP inh: 1; TNAP inh Pi: 4

What do the screens show for `CCOC(=O)CNc1nnc(SCC(=O)OCC)[nH]c1=O`?
TNAP pNPP inh: 1; TNAP inh Pi: -2

What do the screens show for `CCc1[nH]nc2c1C(c1ccc(Br)s1)C(C#N)=C(N)O2` (stereo not given)?
TNAP pNPP inh: 2; TNAP inh Pi: -2

What do the screens show for `Cc1csc(NC(=O)c2cccc(Cn3nc(C)c(Br)c3C)c2)n1`?
TNAP pNPP inh: 3; TNAP inh Pi: -4

How did CCOC(=O)C1=C(CSc2nc(C)ccc2C#N)OC(N)=C(C#N)C1c1cccc(OC)c1OC (stereo not given) do in these assays?
TNAP pNPP inh: 2; TNAP inh Pi: 6

What do the screens show for `COC(=O)COc1ccc(Oc2nc(SC)nc(N(C)C)n2)nn1`?
TNAP pNPP inh: -12; TNAP inh Pi: -14

How did Cc1ccnc(NS(=O)(=O)c2ccc(NS(=O)(=O)Cc3ccccc3)cc2)n1 do in these assays?
TNAP pNPP inh: 5; TNAP inh Pi: -14

What do the screens show for `COc1ccc(C(=O)NCC2OCCc3ccccc32)c(O)c1` (stereo not given)?
TNAP pNPP inh: 0; TNAP inh Pi: -3

How did NS(=O)(=O)c1ccc(NC(=O)CSc2nnc(-c3cnccn3)n2-c2ccccc2)cc1 do in these assays?
TNAP pNPP inh: 0; TNAP inh Pi: 3

Results for Cc1c(C(=O)NC(C)CN2CCCCC2)oc2ccccc12 (stereo not given) ?
TNAP pNPP inh: -4; TNAP inh Pi: 2

How did CS(=O)(=O)N(CC(=O)N1CCCCCC1)c1ccc2c(c1)OCCO2 do in these assays?
TNAP pNPP inh: -1; TNAP inh Pi: 14

Results for Cc1cc(Oc2ccccc2)nc2ccc(O)cc12 ?
TNAP pNPP inh: 1; TNAP inh Pi: 12

How did COc1cc(C2C(C#N)=C(N)Oc3cc(C)n(Cc4ccccn4)c(=O)c32)cc2c1OCO2 (stereo not given) do in these assays?
TNAP pNPP inh: 1; TNAP inh Pi: -15

What do the screens show for `O=c1[nH]cnc2cc(Cl)ccc12`?
TNAP pNPP inh: -12; TNAP inh Pi: 1

How did COCCNS(=O)(=O)c1ccc(SC)cc1 do in these assays?
TNAP pNPP inh: 5; TNAP inh Pi: 15

What do the screens show for `O=C(NCC1COc2ccccc2O1)Nc1ccccc1F` (stereo not given)?
TNAP pNPP inh: 0; TNAP inh Pi: -20

What do the screens show for `CCOC(=O)Cc1nnc(Nc2cccc(O)c2)c2ccccc12`?
TNAP pNPP inh: -1; TNAP inh Pi: 5

Results for CCn1cc(C(=O)Nc2ccc(C(=O)N3CCCC3)cc2)c(=O)c2ccc(C)nc21 ?
TNAP pNPP inh: 8; TNAP inh Pi: 22

How did CSC1=Nc2sc3c(c2C2=NCCN12)CC(C)(C)OC3 do in these assays?
TNAP pNPP inh: 6; TNAP inh Pi: 12

Results for CS(=O)(=O)NCCC1=CCCCC1 ?
TNAP pNPP inh: 0; TNAP inh Pi: 13

What do the screens show for `CCCOc1ccc2[nH]cc(C(=O)O)c(=O)c2c1`?
TNAP pNPP inh: 0; TNAP inh Pi: 0

Results for CC1(C)NC(=O)N(CCOc2ccc3c(c2)CCC3)C1=O ?
TNAP pNPP inh: 6; TNAP inh Pi: 10

Results for CC(NC(=O)NCc1cccnc1)(C(F)(F)F)C(F)(F)F ?
TNAP pNPP inh: 5; TNAP inh Pi: 10

Results for Cc1cc(OCC(=O)NCc2nc(-c3ccccc3)no2)c(C)cc1Br ?
TNAP pNPP inh: 3; TNAP inh Pi: 18

What do the screens show for `CCOc1ncccc1C(=O)OCc1nnc(-c2ccccc2)o1`?
TNAP pNPP inh: 7; TNAP inh Pi: 9

How did CCN(C(=O)Cc1cccs1)c1nnc(-c2cccnc2)s1 do in these assays?
TNAP pNPP inh: 1; TNAP inh Pi: 5

What do the screens show for `COc1ccc(-c2nc(C#N)c(N3CCCCCC3)o2)cc1OC`?
TNAP pNPP inh: -1; TNAP inh Pi: 4

Results for CN(C)CCCNc1oc(-c2cccc(Cl)c2)nc1C#N ?
TNAP pNPP inh: -2; TNAP inh Pi: 6

What do the screens show for `CCN=C1SC(C(=O)Nc2cccc(OCC)c2)CC(=O)N1CC` (stereo not given)?
TNAP pNPP inh: -8; TNAP inh Pi: 0

What do the screens show for `N#Cc1c(SCC(=O)Nc2nccs2)nc2c(c1-c1ccco1)CCCC2`?
TNAP pNPP inh: 1; TNAP inh Pi: 9

How did COc1ccc(/C(O)=C2/C(=O)C(=O)N(CCCN(C)C)C2c2ccco2)cc1Cl (stereo not given) do in these assays?
TNAP pNPP inh: 7; TNAP inh Pi: 11

How did Nc1cc(N)nc(SCC(=O)Nc2ccc(Br)cc2Cl)n1 do in these assays?
TNAP pNPP inh: 2; TNAP inh Pi: -24
